An excerpt weighted towards active compounds, which were near 4.2% of everything screened.
NLRP3 yeast inh – inhibitors of NALP3 inflammasome in yeast | Yeast reconstituted NLRP3/ASC/caspase-1, beta-gal luminescence, 24 h | inhibition, % at 10 µM | hit rate 0.39% among 330,000 | AID 2825;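 active means inhibition of 50% or more; inactive means inhibition below 50%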;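 further: plate controls were induced DMSO wells for no effect and uninduced yeast grown without galactose for full effect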
PfHsp90 set2 – growth inhibition of yeast expressing Plasmodium Hsp90; inhibition, % at 9.4 µM; hit rate 0.32% among 310,000; S. cerevisiae expressing PfHsp90, BacTiter-Glo ATP, 48 h; yeast lacking PDR1 and PDR3 efflux regulators;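 active means every replicate shows inhibition above about 80%, whatever the replicate mean, limit read from the data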;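 further: 0% = DMSO neutral controls and 100% = 20 µM radicicol positive controls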
NALP1 yeast inh – inhibitors of NALP1 inflammasome in yeast. inhibition, % at 10 µM. hit rate 0.61% among 280,000. S. cerevisiae NALP1/ASC/caspase-1 growth, X-gal OD620, 72 h; in the data active means inhibition mostly above about 24%, no sharp cut-off; inactive means mostly below about 32%
TIM10 inh – inhibits growth of TIM10 yeast strain. S. cerevisiae TIM10 strain growth, BacTiter-Glo luminescence, 24 h. inhibition, % at 10 µM. hit rate 1.4% among 330,000;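 active means inhibition of 40% or more at the single tested concentration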;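 further: wild-type TIM10 isogenic control strain grown at permissive 25 °C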
tim10-1 inh – growth inhibitors of tim10-1 mutant yeast; hit rate 2.2% among 330,000; AID 463190; inhibition, % at 20 µM; S. cerevisiae tim10-1 ts strain growth, BacTiter-Glo, 24 h;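 active means inhibition of at least 40%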;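 further: mutant grown at 25 °C; 0% = DMSO wells with yeast and 100% = wells holding no yeast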
tim23-1 inh – inhibits growth of tim23-1 mutant yeast | S. cerevisiae tim23-1 growth, BacTiter-Glo luminescence, 24 h | inhibition, % at 20 µM | hit rate 1.3% among 330,000 | AID 463212;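 active means growth inhibition of the mutant yeast at or above 50%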;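 further: temperature-sensitive mutant grown at 25 °C; plate controls were DMSO-treated mutant yeast for no effect and medium wells lacking yeast for full effect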
TIM10 conf – TIM10 yeast growth inhibition, confirmed; shares compounds with TIM10 inh; S. cerevisiae tim10 strain growth, BacTiter-Glo luminescence, 24 h; inhibition, % at 10 µM; hit rate 63% among 4,600; AID 463215;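 active means inhibition of yeast growth at or above a set limit in either of two replicates at 10 µM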;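 further: this counterscreen used the strain with wild-type TIM10; 0% = yeast with DMSO and 100% = medium wells lacking yeast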
Starred values were filed as active, the others as inactive; nt = no result shown.

SMILES	NLRP3 yeast inh	PfHsp90 set2	NALP1 yeast inh	TIM10 inh	tim10-1 inh	tim23-1 inh	TIM10 conf
C[C@@H]1COC(=O)[C@H](CC(=O)OC(C)(C)C)C/C=C\C[C@@H](CC(=O)NCCO)C(=O)N1	17.0	7.7	nt	-5.8	-18.6	-17.4	nt
O=C(CN1CCC(C(=O)c2ccc3c(c2)OCCO3)CC1)Nc1ccccc1F	5.1	24.3	21.6	-5.2	25.6	26.3	nt
CCOC(=O)N/N=C/c1c(C)c(C(=O)c2ccc(F)cc2)n2ccccc12	24.8	6.6	10.9	43.6*	39.7	37.2	32.4*
COc1ccc(C(=O)NC(=S)Nc2cccc3cc(O)ccc23)cc1OC	17.5	-54.7	10.5	24.4	25.7	21.5	nt
CCN(CC(=O)NCc1cccs1)C(=O)Cc1ccc(C)c(C)c1	15.5	-8.1	nt	6.8	25.5	18.2	nt
CC/C(=N\NC(N)=O)c1ccc(OC(F)F)cc1	-18.6	-2.3	0.3	3.1	6.9	-8.2	nt
Cc1ccc(C)c(OCc2cc(C(=O)NC3CCN(Cc4ccccc4)CC3)no2)c1	34.4	5.5	18.6	-17.8	-23.8	-9.4	nt
O=C(NN=C1CCN(Cc2ccccc2)CC1)C(O)c1ccccc1 (stereo not given)	0.7	-1.8	35.3	-3.9	5.0	19.1	nt
O=C1NC(=S)S/C1=C\c1coc2ccccc2c1=O	3.9	-22.0	7.1	43.9*	13.1	27.7	25.0
Cc1ccc(CS(=O)(=O)c2ccc(C(=O)N3CCCCC3)cc2[N+](=O)[O-])cc1	24.4	-30.9	-4.8	19.2	23.9	24.3	nt
CCOc1cc(/C=C2/C(=O)ON=C2C)ccc1O	-7.5	28.4	11.0	-19.6	11.1	11.6	nt
COc1ccc(C(=O)Nc2ccccc2C(=O)Nc2cc(C)ccn2)cc1	25.3	15.3	25.5	43.0*	30.1	49.9	44.5*
Cc1ccc(C(=O)NC(=S)Nc2ccccc2C(F)(F)F)cc1	21.0	-19.5	-13.7	40.1*	25.8	27.8	12.2
Cc1cc(C)c(NC(=O)C2CCN(c3cnccn3)CC2)c(C)c1	4.2	17.1	-54.2	-25.7	18.4	18.1	nt
Cc1cccc(NNC(=S)Nc2c(C)cccc2C)c1	31.8	-80.0	2.0	44.9*	23.3	42.3	35.6*
NC(=S)NNC(=O)Nc1cccc(Cl)c1	6.4	-39.3	23.1	3.4	-1.7	5.4	nt
CCCCn1c(N)c(N(Cc2ccccc2OC)C(=O)CN2C(=O)NC3(CCCC3)C2=O)c(=O)[nH]c1=O	4.8	-37.9	nt	4.6	11.2	-0.9	nt
CCCCn1c(N)c(N(CCC(C)C)C(=O)C2=COCCO2)c(=O)[nH]c1=O	12.6	14.2	12.8	1.3	-11.3	-6.4	nt
COc1ccc(OC)c(N(CC(=O)N2CCCC2)S(=O)(=O)c2ccccc2)c1	21.0	1.5	10.2	4.0	21.9	18.1	nt
O=Cc1cc(N=Nc2ccccc2Cl)ccc1O	47.1	-26.1	-7.9	62.0*	11.6	28.9	76.0*
CCC(C(=O)OCC(=O)NC1CCS(=O)(=O)C1)c1ccccc1 (stereo not given)	16.5	-11.2	nt	14.6	-12.7	-9.6	nt
COc1ccc(C(=O)N2CCCC(c3ccccc3)=N2)cc1	30.3	5.1	5.2	44.5*	39.9	38.6	22.1
CCCCN1CC(=O)N2[C@H](c3ccc(Cl)cc3)[C@@H]3C(=O)N(CC)C(=O)[C@@H]3[C@]2(C)C1=O	15.3	0.7	24.2	52.6*	-1.0	-10.3	-7.4
Cc1ccc(-c2noc(CSc3nnc(-c4ccncc4)n3-c3ccc(C)cc3)n2)cc1	-9.5	-16.2	-11.5	42.8*	37.7	40.0	38.9*
N#C/C(=C\c1ccc([N+](=O)[O-])o1)c1nc2ccccc2[nH]1	-3.7	nt	101.1*	58.6*	28.5	-144.2	66.1*
SMILES	NLRP3 yeast inh	PfHsp90 set2	NALP1 yeast inh	TIM10 inh	tim10-1 inh	tim23-1 inh	TIM10 conf
CNc1ncc(C(=O)c2ccc(Cl)c(Cl)c2)s1	34.8	-44.0	-1.6	55.0*	36.7	47.4	30.2
COc1cc(CCc2ccccc2)c(C(=O)O)c(O)c1CC=C(C)C	nt	18.3	nt	nt	nt	nt	nt
COc1cc2c(cc1NC(=O)COC(=O)Cn1cnc3ccccc31)oc1ccccc12	40.2	-24.5	31.3	40.9*	25.9	-8.3	-10.8
COc1cc(C(C)=O)ccc1OCC(O)CN1CCN(c2c(C)cccc2C)CC1 (stereo not given)	19.0	25.6	9.9	96.7*	-6.6	-2.4	10.4
Cc1ccc(Cn2c(=O)c3ccccc3n3c(CCC(=O)NCCN4CCOCC4)nnc23)cc1	14.9	0.8	13.8	96.3*	6.2	-7.3	-7.3
O=C(NC1CC(=O)N(c2cccc(F)c2)C1)C(=O)c1c[nH]c2ccccc12 (stereo not given)	-4.5	nt	nt	96.5*	-3.6	-10.7	-1.9
O=C(Nc1ccccc1-c1ccccc1)C12CC3CC(CC(C3)C1)C2	3.6	-14.2	-5.6	50.3*	33.6	33.7	39.0*
Cc1c(/C=C(\C#N)C(=O)NCc2ccccc2)cc(C#N)n1C	20.9	4.0	15.7	-4.9	0.4	3.1	nt
Cc1ccc2cc3cc(C(=O)N4CCCCC4C)oc3nc2c1 (stereo not given)	17.6	20.4	3.4	50.4*	32.4	40.4	-29.9
Cc1cccc2sc(NC(=O)C3CC3)nc12	14.1	11.1	12.9	11.6	6.4	26.0	nt
Nc1nc2ccc(C(=O)Nc3ccccc3)cc2s1	12.6	-0.2	11.6	11.6	10.6	26.3	nt
O=C(NN(CC(O)COc1ccccc1)CC(O)COc1ccccc1)c1ccccc1 (stereo not given)	-3.2	9.9	14.9	4.3	-3.0	17.2	nt
O=S(=O)(Nc1cccc2c1ccc1cccn12)c1cccs1	2.2	-29.0	3.3	45.2*	31.1	27.7	2.5
Cn1nc(C(F)(F)F)c(C(=O)Nc2ccc(F)cc2F)c1Sc1cccc(C(F)(F)F)c1	16.0	-1.0	6.1	23.1	39.3	21.3	nt
O=C(COC(=O)c1ccc([N+](=O)[O-])s1)Nc1ncc(C(F)(F)F)cc1Cl	-11.0	0.6	15.7	64.7*	9.0	-11.7	72.2*
COc1cccc(/C=N/NC(=O)CSc2ccccc2C)c1O	-4.1	7.4	17.5	42.6*	8.0	38.6	53.4*
CCc1ccc(N2C(=O)C(Cl)=C(Nc3ccc(C(=O)N4CCCC4)cc3)C2=O)cc1	24.9	nt	nt	50.4*	29.9	33.7	41.7*
CC1CC(C)CN(C(=O)CCCn2c(=S)[nH]c3ccccc3c2=O)C1 (stereo not given)	17.4	-30.9	-1.2	43.1*	29.0	41.8	19.4

High-throughput results deposited in PubChem by several laboratories.
